# ChEMBL document CHEMBL1157539, “Thousands of chemical starting points for antimalarial lead identification” (Nature, 2010)
# System: Plasmodium falciparum
# Experiment: GSK_TCMDC: Inhibition of Plasmodium falciparum Dd2 in whole red blood cells, using parasite LDH activity as an index of growth. Test compounds present at 2uM
# Assay type: functional
row,SMILES,Inhibition [%]
1,O=C(O)C(F)(F)F.OCCN1CCN(Cc2ccc(-c3cccc(-c4nc5ccccc5[nH]4)c3)cc2)CC1,16
2,CCN(CCCN1CCCCC1)c1nc(C)cc(Nc2ccc(Cl)cc2)n1,92
3,CS(=O)(=O)NCCCNCc1ccc(-c2ccc(-c3nc4cc(C(F)(F)F)ccc4[nH]3)cc2)cc1.O=C(O)C(F)(F)F,83
4,CC(=O)c1ccc(S(=O)(=O)N2CCC(C(=O)Nc3ccccc3N3CCCC3)CC2)cc1,99
5,Cc1cc(Cl)c(S(=O)(=O)NC(C)(C)C)cc1OCC(=O)NC1CCCCC1,53
6,O=c1cc(NCCCNC(CNCCc2ccccc2)c2cc(Br)cc(Br)c2)[nH]c2ccccc12 (stereo unspecified),53
7,CC(=O)Nc1cccc(C(=O)Nc2cccc(-c3cccc(-c4nc5ccccc5[nH]4)c3)c2)c1,66
8,Cc1cc(Nc2ccc(Cl)cc2)n2nc(C(F)(F)F)nc2n1,95
9,COc1cccc(C=NNc2cc(C)nc3c(OC)cccc23)c1,58
10,Cc1cc(NC(=O)CCN2CCN(c3cccc(Cl)c3Cl)CC2)ccc1N1CCN(C(C)C)CC1.Cl,8
11,COc1ccc(NC(=O)/C=C/c2ccccc2Cl)cc1OCCN1CCC(N(C)C)CC1,19
12,CCOC(=O)c1c[nH]c2c(ccc3ccccc32)c1=O,96
13,O=C1c2ccccc2C(=O)N1CCOc1c(Br)cc(Br)cc1CNCCCNc1cc(=O)c2ccccc2[nH]1,12
14,CC(C)(CN)c1nc(-c2ccc(Br)c(O)c2)c(-c2ccncc2)[nH]1.Cl,97
15,c1ccc(Oc2ccc(Nc3ccnc4cc(-c5ccc(CNCCN6CCOCC6)o5)ccc34)cc2)nc1,100
16,CC(C)COc1ccc(Cl)cc1Cc1ccc(-c2nc3ccc(F)c(F)c3[nH]2)o1,85

row,SMILES,Inhibition [%]
1,Cc1ccc(NS(=O)(=O)c2ccc(-c3ccccc3)cc2)c(Cn2cnc(N3CCCNCC3)cc2=O)c1.O=C(O)C(F)(F)F,33
2,O=C(O)C(F)(F)F.O=S(=O)(NCCN1CCCC1)c1ccc(-c2cccc(CNCCc3cccs3)c2)cc1,30
3,CN1CCCC(CN2CCN(Cc3cccc(-c4ccc(-c5nc6ccccc6[nH]5)s4)c3)CC2)C1.O=C(O)C(F)(F)F (stereo unspecified),99
4,COc1ccc2[nH]c3ccccc3c(=O)c2c1,75
5,NC(=O)C1CCN(Cc2ccc(-c3ccc(-c4nc5cc(F)ccc5[nH]4)cc3)cc2)CC1.O=C(O)C(F)(F)F,100
6,O=C(Nc1ccc(-c2ccc(-c3nc4cc(C(F)(F)F)ccc4[nH]3)cc2)cc1)Nc1ccc(F)c(F)c1F,100
7,CCN(CC)/C(=N\CCCCCC/N=C(\NC(=N)c1ccc(Cl)cc1)N(CC)CC)NC(=N)c1ccc(Cl)cc1,99
8,CCc1ccc(S(=O)(=O)Nc2ccc(CCN3CCC(N4CCCCC4)CC3)cc2)cc1,13
9,COCCOc1cccc(CN2CCC(c3cc4nc(C)cc(C(F)(F)F)n4n3)C2)c1.O=C(O)CC(O)(CC(=O)O)C(=O)O (stereo unspecified),74
10,CCCc1cc(Cc2cnc(N)nc2N)cc(CCC)c1OC.Cl,1
11,Cc1cc2nc(N/C(N)=N/C(=O)NC3CCCCC3)nc(C)c2cc1C,98
12,CC(O)c1cccc(-c2ccc(Nc3ccnc4cc(-c5nccs5)ccc34)cc2)c1.Cl (stereo unspecified),69
13,CCCC(C)NC(=O)/C=C/c1ccccc1-c1cccc(OC)c1 (stereo unspecified),59
14,CC(C)C1C(=O)N(S(C)(=O)=O)C2CCN(C(=O)c3ccc(CN4CCCCC4)c([N+](=O)[O-])c3)C12.Cl (stereo unspecified),100
15,O=C(Nc1ccc(-c2ccccc2)cc1)Nc1ccc2c(c1)CCNCC2.O=C(O)C(F)(F)F,48

# System: HepG2
# Experiment: GSK_TCMDC: Percent inhibition of human HepG2 cell line. Test compounds present at 10uM.
# Assay type: functional
row,SMILES,Inhibition [%]
1,COc1ccc2ccccc2c1C=NN=c1cc(C)[nH]c2cc(C(F)(F)F)ccc12,1
2,COc1ccc(C(=O)N[C@@H](CC(C)C)C(=O)NC2CC[C@@H](C)N(C(=O)Nc3ccc(Cl)cc3)CC2=O)cc1OCCN1CCOCC1 (stereo partly specified),5
3,C=CCN1C(=O)CN(S(=O)(=O)c2ccc(-n3nc(C)cc3C)cc2)C1=S,5
4,Cc1ccc(C2CC(=O)CC(c3ccccn3)C2[N+](=O)[O-])cc1 (stereo unspecified),5
5,Fc1ccc2[nH]c(-c3ccc(-c4ccc(CN5CCN(CCN6CCOCC6)CC5)cc4)cc3)nc2c1.O=C(O)C(F)(F)F,38
6,O=C(O)C(F)(F)F.Oc1ccc(CCNc2nc(NCc3ccccc3-c3cccc(Cl)c3)nc(N3CCNCC3)n2)cc1,15
7,O=C(Nc1ccc(Cl)c(C(F)(F)F)c1)c1ccc(C(=O)Nc2ccc(Cl)c(C(F)(F)F)c2)cc1,9
8,COc1ccc(-c2ccc(CNCc3ccccc3)cc2)cc1S(=O)(=O)NCCN1CCCC1.O=C(O)C(F)(F)F,36
9,CCc1ccccc1N1CCN(CCCC(=O)c2ccc(NC(=O)c3ccc(Cl)cc3)cc2)CC1,17
10,O=C(O)C(F)(F)F.OCCN1CCN(Cc2ccc(-c3cccc(-c4nc5ccccc5[nH]4)c3)cc2)CC1,32
11,CCN(CCCN1CCCCC1)c1nc(C)cc(Nc2ccc(Cl)cc2)n1,30
12,CS(=O)(=O)NCCCNCc1ccc(-c2ccc(-c3nc4cc(C(F)(F)F)ccc4[nH]3)cc2)cc1.O=C(O)C(F)(F)F,25
13,CC(=O)c1ccc(S(=O)(=O)N2CCC(C(=O)Nc3ccccc3N3CCCC3)CC2)cc1,0
14,Cc1cc(Cl)c(S(=O)(=O)NC(C)(C)C)cc1OCC(=O)NC1CCCCC1,10
15,O=c1cc(NCCCNC(CNCCc2ccccc2)c2cc(Br)cc(Br)c2)[nH]c2ccccc12 (stereo unspecified),0
16,CC(=O)Nc1cccc(C(=O)Nc2cccc(-c3cccc(-c4nc5ccccc5[nH]4)c3)c2)c1,41
17,Cc1cc(Nc2ccc(Cl)cc2)n2nc(C(F)(F)F)nc2n1,5
18,COc1cccc(C=NNc2cc(C)nc3c(OC)cccc23)c1,6
19,Cc1cc(NC(=O)CCN2CCN(c3cccc(Cl)c3Cl)CC2)ccc1N1CCN(C(C)C)CC1.Cl,82
20,COc1ccc(NC(=O)/C=C/c2ccccc2Cl)cc1OCCN1CCC(N(C)C)CC1,18

row,SMILES,Inhibition [%]
1,CCOC(=O)c1c[nH]c2c(ccc3ccccc32)c1=O,0
2,O=C1c2ccccc2C(=O)N1CCOc1c(Br)cc(Br)cc1CNCCCNc1cc(=O)c2ccccc2[nH]1,10
3,CC(C)(CN)c1nc(-c2ccc(Br)c(O)c2)c(-c2ccncc2)[nH]1.Cl,31
4,c1ccc(Oc2ccc(Nc3ccnc4cc(-c5ccc(CNCCN6CCOCC6)o5)ccc34)cc2)nc1,0
5,CC(C)COc1ccc(Cl)cc1Cc1ccc(-c2nc3ccc(F)c(F)c3[nH]2)o1,26
6,Cc1ccc(NS(=O)(=O)c2ccc(-c3ccccc3)cc2)c(Cn2cnc(N3CCCNCC3)cc2=O)c1.O=C(O)C(F)(F)F,10
7,O=C(O)C(F)(F)F.O=S(=O)(NCCN1CCCC1)c1ccc(-c2cccc(CNCCc3cccs3)c2)cc1,41
8,CN1CCCC(CN2CCN(Cc3cccc(-c4ccc(-c5nc6ccccc6[nH]5)s4)c3)CC2)C1.O=C(O)C(F)(F)F (stereo unspecified),52
9,COc1ccc2[nH]c3ccccc3c(=O)c2c1,0
10,NC(=O)C1CCN(Cc2ccc(-c3ccc(-c4nc5cc(F)ccc5[nH]4)cc3)cc2)CC1.O=C(O)C(F)(F)F,12
11,O=C(Nc1ccc(-c2ccc(-c3nc4cc(C(F)(F)F)ccc4[nH]3)cc2)cc1)Nc1ccc(F)c(F)c1F,39
12,CCN(CC)/C(=N\CCCCCC/N=C(\NC(=N)c1ccc(Cl)cc1)N(CC)CC)NC(=N)c1ccc(Cl)cc1,1
13,CCc1ccc(S(=O)(=O)Nc2ccc(CCN3CCC(N4CCCCC4)CC3)cc2)cc1,35
14,COCCOc1cccc(CN2CCC(c3cc4nc(C)cc(C(F)(F)F)n4n3)C2)c1.O=C(O)CC(O)(CC(=O)O)C(=O)O (stereo unspecified),25
15,CCCc1cc(Cc2cnc(N)nc2N)cc(CCC)c1OC.Cl,18
16,Cc1cc2nc(N/C(N)=N/C(=O)NC3CCCCC3)nc(C)c2cc1C,20
17,CC(O)c1cccc(-c2ccc(Nc3ccnc4cc(-c5nccs5)ccc34)cc2)c1.Cl (stereo unspecified),31
18,CCCC(C)NC(=O)/C=C/c1ccccc1-c1cccc(OC)c1 (stereo unspecified),0
19,CC(C)C1C(=O)N(S(C)(=O)=O)C2CCN(C(=O)c3ccc(CN4CCCCC4)c([N+](=O)[O-])c3)C12.Cl (stereo unspecified),10
20,O=C(Nc1ccc(-c2ccccc2)cc1)Nc1ccc2c(c1)CCNCC2.O=C(O)C(F)(F)F,41
